Reference: PubChem BioAssay AID1159580 (chemical genetic matrix, 2015)
“And” between values parts separate entries of the source, which are not always exact repeats. Equal entries are not always repeated. Hit rate of the full screen: of about 5,500 compounds, about 2,000 (36%) were called active. Inconclusive results (about 18%) are left out. Rule as the data show it: active = normalized growth mostly below about 0.91 (no sharp cut-off); inconclusive = no clear call, values can overlap the other calls; inactive = mostly above about 0.92. The list shows a part of the results.

Test: chemical genetic growth profiling, strain panel (AID 1159580);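 also: tested at 20 µM; growth read once vehicle control cultures reached saturation at 30 °C; 1 = growth at the plate median or of vehicle wells; lower values mean less growth of the strain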
Conditions: S. cerevisiae deletion strains, growth OD

Measured: normalized growth

COP(=S)(OC)SCn1nnc2ccccc2c1=O
inactive: locus YAL013W, strain DEP1, active compounds read low 0.987 | locus YAL021C, strain ccr4, active compounds read low 1 | locus YAL026C, strain drs2, active compounds read low 1 | locus YAL030W, strain snc1, active compounds read low 1.03 | locus YBL061C, strain skt5, active compounds read low 1.01 | locus YBR009C, strain hhf1, active compounds read low 1 | locus YBR021W, strain FUR4, active compounds read low 0.887 | locus YBR023C, strain chs3, active compounds read low 0.997 | locus YBR171W, strain sec66, active compounds read low 1.01 | locus YBR229C, strain ROT2, active compounds read low 0.955 | locus YBR231C, strain swc5, active compounds read low 1 | locus YBR279W, strain paf1, active compounds read low 0.992 | locus YCL011C, strain gbp2, active compounds read low 1 | locus YCL016C, strain dcc1, active compounds read low 0.994 | locus YCL029C, strain bik1, active compounds read low 0.974 | locus YCL061C, strain MRC1, active compounds read low 0.996 | locus YCL069W, strain vba3, active compounds read low 1.02 | locus YCR088W, strain abp1, active compounds read low 1.02 | locus YDL005C, strain med2, active compounds read low 1 | locus YDL035C, strain GPR1, active compounds read low 0.921 | locus YDL040C, strain nat1, active compounds read low 1.01 | locus YDL074C, strain BRE1, active compounds read low 0.9 | locus YDL101C, strain DUN1, active compounds read low 0.966 | locus YDL134C, strain PPH21, active compounds read low 0.985 | locus YDL185W, strain tfp1, active compounds read low 0.948 | locus YDL192W, strain arf1, active compounds read low 0.976 | locus YDR001C, strain nth1, active compounds read low 1.02 | locus YDR069C, strain doa4, active compounds read low 0.96 | locus YDR101C, strain arx1, active compounds read low 0.986 | locus YDR137W, strain rgp1, active compounds read low 0.985 | locus YDR150W, strain NUM1, active compounds read low 0.971 | locus YDR159W, strain sac3, active compounds read low 0.927 | locus YDR162C, strain NBP2, active compounds read low 0.963 | locus YDR195W, strain ref2 1.06 | locus YDR297W, strain sur2, active compounds read low 0.998 | locus YDR318W, strain mcm21, active compounds read low 0.972 | locus YDR334W, strain swr1, active compounds read low 1.01 | locus YDR335W, strain msn5, active compounds read low 1 | locus YDR388W, active compounds read low 0.979 | locus YDR392W, strain spt3, active compounds read low 1.03 | locus YDR502C, strain sam2, active compounds read low 0.98 | locus YEL003W, strain gim4, active compounds read low 0.984 | locus YEL037C, strain rad23, active compounds read low 1.01 | locus YEL061C, strain CIN8 (second series), active compounds read low 1.01 | locus YEL061C, strain CIN8, active compounds read low 0.985 | locus YER015W, strain faa2, active compounds read low 1 | locus YER016W, strain bim1, active compounds read low 1.02 | locus YER110C, active compounds read low 0.97 | locus YER111C, strain swi4, active compounds read low 0.996 | locus YER155C, strain BEM2 (second series), active compounds read low 0.999 | locus YER155C, strain BEM2, active compounds read low 0.993 | locus YER167W, strain BCK2, active compounds read low 0.989 | locus YFR010W, strain ubp6, active compounds read low 0.98 | locus YGL078C, strain dbp3, active compounds read low 0.997 | locus YGL086W, strain mad1, active compounds read low 0.992 | locus YGL167C, strain pmr1, active compounds read low 0.992 | locus YGL173C, strain kem1, active compounds read low 1 | locus YGL227W, strain vid30, active compounds read low 0.997 | locus YGL240W, strain doc1, active compounds read low 0.904 | locus YGL248W, strain PDE1, active compounds read low 0.953 | locus YGL253W, strain hxk2, active compounds read low 0.993 | locus YGR078C, strain PAC10, active compounds read low 0.953 | locus YGR135W, strain pre9, active compounds read low 0.969 | locus YGR229C, strain SMI1, active compounds read low 0.956 | locus YGR252W, strain gcn5, active compounds read low 0.824 | locus YHR013C, strain ard1, active compounds read low 0.913 | locus YHR027C, strain rpn1, active compounds read low 1.02 | locus YHR030C, strain SLT2, active compounds read low 0.973 and 0.958 | locus YHR079C, strain IRE1 (second series), active compounds read low 0.983 | locus YHR079C, strain IRE1, active compounds read low 0.979 | locus YHR094C, strain hxt1, active compounds read low 0.99 | locus YHR129C, strain ARP1, active compounds read low 0.967 | locus YHR142W, strain chs7, active compounds read low 0.987 | locus YHR200W, strain rpn10, active compounds read low 0.99 | locus YIL066C, strain RNR3, active compounds read low 0.935 | locus YIL073C, strain SPO22, active compounds read low 0.963 | locus YIL125W, strain kgd1, active compounds read low 0.979 | locus YIR030C, strain dcg1, active compounds read low 0.992 | locus YJL092W, strain hpr5, active compounds read low 1.01 | locus YJL095W, strain BCK1 (second series), active compounds read low 1 | locus YJL095W, strain BCK1, active compounds read low 0.974 and 0.949 | locus YJL115W, strain asf1, active compounds read low 0.991 | locus YJL129C, strain trk1, active compounds read low 1.02 | locus YJL134W, strain LCB3, active compounds read low 0.979 | locus YJL154C, strain vps35, active compounds read low 1.02 | locus YJL164C, strain tpk1, active compounds read low 0.984 | locus YJL166W, strain qcr8, active compounds read low 1.01 | locus YJL168C, strain set2, active compounds read low 0.982 | locus YJL187C, strain SWE1 (second series), active compounds read low 0.977 | locus YJL187C, strain SWE1, active compounds read low 1.01 | locus YJR043C, strain POL32, active compounds read low 0.953 | locus YJR066W, strain TOR1, active compounds read low 0.905
